The source made the active and inactive calls. Rule for the calls: active = hit-call score of the fitted dose curve at least 0.9, where 1 is the maximum; inactive = score below 0.9.
read-out: CYP2C8 (gene 1558); experiment: LTEA_HepaRG_CYP2C8: Life Technologies and Expression Analysis (LTEA) Assay for CYP2C8 using HepaRG (AID 2283483); settings: mRNA level, 48 h; actives raise or lower the signal
Procedure, shortened: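 CYP2C8 expression measured by TaqMan qRT-PCR and normalized to three housekeeping genes. HepaRG cultures were treated for 48 h with an eight-point half-log series topping at 100 uM, vehicle 0.5% DMSO, duplicates; fitted both directions against DMSO.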

SMILES | outcome | AC50
C[C@]12C=CC(=O)C=C1CC[C@H]1[C@@H]3C[C@@H](O)[C@](O)(C(=O)CO)[C@@]3(C)C[C@H](O)[C@@]12F | inactive | 
O=C(O)c1ccc2c(c1)nc(C(=O)NC1CCN(C3CC3)CC1)n2Cc1cc(-c2ccc(Cl)s2)on1 | inactive | 
O=S1(=O)CCCO1 | inactive | 
Cn1c(=O)c2[nH]cnc2n(C)c1=O | inactive | 
CC(C)c1nnc2ccc(-c3ocnc3-c3cc(F)ccc3F)cn12 |  | 82.6 µM (active)
CCCCCOC(C)=O | inactive | 
NC(N)=O | inactive | 
OCC(CO)(CO)CO | inactive | 
CC[C@H](C)C(=O)O[C@H]1C[C@H](O)C=C2C=C[C@H](C)[C@H](CC[C@@H](O)C[C@@H](O)CC(=O)O)[C@H]21 | inactive | 
c1ccc2ncccc2c1 |  | 36.2 µM (active)
O=C(NO)C1(NS(=O)(=O)c2ccc(Oc3ccc(F)cc3)cc2)CCOCC1 |  | 90.7 µM (active)
CCCc1ccccc1 | inactive | 
CC(C)CC(C)O (stereo not given) | inactive | 
CCCCC(CC)C(=O)OCCOCCOCCOC(=O)C(CC)CCCC (stereo not given) | inactive | 
CCCCCCCCCCCCCCCCOS(=O)(=O)O | inactive | 
C[C@@H](Oc1ccc(CNC(=O)c2cccnc2Oc2ccc3c(c2)OCO3)c(F)c1)C(=O)O | inactive | 
Cn1cc[nH]c1=S | inactive | 
CCCCCCCC/C=C\CCCCCCCC(=O)OC[C@@H](O)[C@H]1OC[C@H](O)[C@H]1O | inactive | 
c1ccc2c(c1)-c1cccc3c1c-2cc1ccccc13 |  | 17.3 µM (active)
COc1cc2c(c(OC)c1OC)-c1ccc(OC)c(=O)cc1[C@@H](NC(C)=O)CC2 |  | 0.0951 µM (active)

— PubChem BioAssay (EPA / NIEHS)
